# Target: EFCAB6
# Assay: pooled miR-30 sensor sort-seq; sequence = guide strand
# Conditions: shRNA
# Note: reference of the scale not given here.
row,Sequence,sensor-assay potency score (higher = more potent)
1,TTCTTAGACAAGTCTGACCATC,-0.457
2,TTGACTGGCATCTCGTTCCAGA,-0.455
3,TAAATGTTCACTTAACAGCTGA,-0.275
4,TTGAATATACTCTACACGGTGA,0.203
5,TAGTTCTGAATCCGCAACCTTC,-0.922
6,TATATCGAAATTCTTCTCTTGT,0.825
7,TTAGACAAGTCTGACCATCTGT,0.537

# Target: EFCAB7
# Assay: as above
# Conditions: shRNA
row,Sequence,sensor-assay potency score (higher = more potent)
1,TATATTTTCATAGCCATCCATT,-0.796
2,TTCATCTCTATATACAAGTTGG,-0.725
3,TTGTTTTCAATAACTGACGTTA,-0.29
4,TTCTCGATCATTAGCTTCCATT,-1.27
5,TTCTCTATTTCGTAGTTCGGTA,-1.01
6,TTCGGTAAAACACACAAGCTGT,-0.242
7,TTTACTGTCAACCTCTAGTTTT,-1.12
8,TACAATAATATATCCATTCTTG,-0.277
9,TTTGTATCAAAATTCTCTCTGC,0.129
10,TAGTCTTGAGACATTGCTCGTT,0.405
11,TAATTTACAAAACTTGATGTAG,-0.142
12,TTGATCTTTAGAAATAATGTTT,-0.858

# Target: EFNB2
# Assay: as above
# Conditions: shRNA
row,Sequence,sensor-assay potency score (higher = more potent)
1,TTAATAGTGCATCTGTCTGCTT,-0.0531
2,TTGCTCTATGTACACAATCTGG,-1.18
3,TAATAGTGCATCTGTCTGCTTG,0.293
4,TAGAGGATCATAATTTCTGTGA,-0.365
5,AATTCTTGAAACTTGATGGTGA,0.644
6,ATAGGCTCTAAAACTATCGATT,-0.56
7,TTGATCCAGCAGAACTTGCATC,-0.768
8,TATAATGTAATAATCTTTGTTC,0.426
9,TATAATATTCATACTGGCCAAC,-1.28
10,TAGTGCATCTGTCTGCTTGGTC,0.00867
11,TTCTGCACAGTCTTCCAGCTTC,-0.41
12,TTAGCATAGAACCAAAACGTAG,-1.59
13,TTTATCAACCATATAAACTTTA,-0.264
14,TTTATACAAAACATCTTGCTTA,0.624
15,TTTTCTTCCTGCACATCGCTAT,0.000564
16,TTGCACACCTTAACTAGCCCGA,-0.379
17,TTGTCGAACTTCTTCCATTTGT,-0.423
18,TTGGAAATCGCAGTTCTGCATA,-1.17
19,TTGTTGTCGAACTTCTTCCATT,-1.15
20,TATCTGTGGGTATAGTACCAGT,-1.11
21,TTAGACTTTATAAAAAACCAAC,-1.36
